Reference: the supplement of paper PMC10981050
Where “and” joins values, the source holds several entries; their conditions need not be identical. Equal values may be shown once. Where a name gives a salt, the structure may show the parent alone.

Columns and labels:
Assay in all cases: cell viability relative to vehicle control; higher = less cytotoxic
Settings in all cases: 10 µM
K562 = test system: K562
Outline: (§1)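 Each screen used CRISPR-edited mutant and wild-type clones from four leukaemia lines. Compounds were acoustically dispensed at a single 10 µM dose, and CellTiter-Glo luminescence was read after 48 h with the supernatant first removed. Viability was analysed in Genedata Screener and given as percent of the on-plate vehicle control.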

MARIMO = test system: MARIMO
Outline: as §1

MOLM14 = test system: MOLM14
Outline: as §1

OCI-AML2 = test system: OCI-AML2
Outline: as §1

Compound | cell viability (K562; SRSF2 genotype: SRSF2 P95H/wt) | cell viability (K562; SRSF2 genotype: SRSF2 wt/wt) | cell viability (MARIMO; SRSF2 genotype: SRSF2 P95H/wt) | cell viability (MARIMO; SRSF2 genotype: SRSF2 wt/wt) | cell viability (MOLM14; SRSF2 genotype: SRSF2 P95H/wt) | cell viability (MOLM14; SRSF2 genotype: SRSF2 wt/wt) | cell viability (OCI-AML2; SRSF2 genotype: P95H/wt) | cell viability (OCI-AML2; SRSF2 genotype: wt/wt)
C[C@H](CCC(=O)O)[C@H]1CC[C@H]2[C@@H]3CC[C@@H]4C[C@H](O)CC[C@]4(C)[C@H]3CC[C@]12C [Lithocholic acid] | 102% and 101% | 101% | 106% | 113% | 98.9% | 104% | 107% | 112%
N=C(N)c1ccc(OCCCCCOc2ccc(C(=N)N)cc2)cc1 [Pentamidine isethionate] | 53.9% and 50% | 55.9% | 63.3% | 62.8% | 72% | 70.5% | 65.5% | 57.8%
CCCCOc1ccc(CC(=O)NO)cc1 [Bufexamac] | 95% and 94.9% | 98.8% | 91.6% | 88.7% | 85.7% | 93.1% | 98.1% | 91.8%
Cc1cccc(-c2nn3c(c2-c2ccnc4ccc(C(N)=O)cc24)CCC3)n1 | 102% and 98% | 99.2% | 104% | 103% | 99.7% | 96.1% | 108% | 108%
CCNC(=O)c1[nH]nc(-c2cc(Cl)c(O)cc2O)c1-c1ccc(OC)cc1 | 19.1% and 31.3% | 23.6% | 33.6% | 28.2% | 2.11% | 1.17% | 12.6% | 19.3%
N=C(N)Nc1ccc(C(=O)Oc2ccc3cc(C(=N)N)ccc3c2)cc1 [Nafamostat mesylate] | 90.4% and 98.9% | 89.4% | 77.2% | 76% | 94.2% | 89.4% | 83.2% | 85.1%
CO[C@H]1[C@H](O)[C@@H](O)[C@@H](O)[C@H](O)[C@@H]1O [D-Pinitol] | 114% and 107% | 112% | 108% | 110% | 105% | 102% | 112% | 113%
Cc1cc(OCCCS(C)(=O)=O)cc(C)c1-c1cccc(COc2ccc3c(c2)OC[C@H]3CC(=O)O)c1 | 92.7% and 94.6% | 91.3% | 93.2% | 104% | 94.3% | 98.2% | 85% | 101%
CC(C)NC(=O)C1CCC(n2c(NC(=O)c3ccc(F)cc3)nc3ccc(CN4CCC(C(C)(C)O)CC4)cc32)CC1 (centres undefined) [Belizatinib (TSR-011)] | 59.4% and 65.3% | 56.9% | 41.4% | 45% | 7.89% | 11.3% | 19% | 35.3%
Nc1ccn([C@@H]2CS[C@H](CO)O2)c(=O)n1 [Lamivudine (Epivir)] | 100% and 99.5% | 102% | 105% | 104% | 99.8% | 105% | 106% | 114%
CCc1nc(C(N)=O)c(Nc2ccc(N3CCC(N4CCN(C)CC4)CC3)c(OC)c2)nc1NC1CCOCC1 [Gilteritinib (ASP2215)] | 89% and 85.7% | 91.4% | 40.9% | 40.6% | 4.58% | 8.89% | 14.3% | 21.3%
O=C(O)CCCCCCCC(O)C(O)CCCCCCO (centres undefined) [Aleuritic Acid] | 105% and 100% | 97.5% | 107% | 112% | 98.4% | 107% | 97.2% | 101%
Cc1cn([C@H]2C=C[C@@H](CO)O2)c(=O)[nH]c1=O [Stavudine] | 104% and 107% | 98.3% | 95% | 96.1% | 102% | 103% | 97.2% | 110%
CN(C)N(C)C(=O)[C@@]1(Cc2ccccc2)CCCN(C(=O)[C@@H](Cc2c[nH]c3ccccc23)NC(=O)C(C)(C)N)C1 [Anamorelin] | 82.4% and 78.3% | 80.7% | 70.5% | 74.3% | 76.5% | 78.8% | 69.2% | 68.2%
C=C1CCN([C@H](C)[C@](O)(Cn2cncn2)c2ccc(F)cc2F)CC1 [Efinaconazole] | 86.9% and 94% | 96.9% | 76.3% | 88.3% | 85.8% | 95.8% | 82.2% | 83.5%
Cc1ccc(C(C)C)cc2c(C)ccc1-2 [Guaiazulene] | 97.5% and 99% | 110% | 102% | 101% | 93.5% | 105% | 107% | 93.4%
Cc1cc(C2CCCCC2)n(O)c(=O)c1 [Ciclopirox (Penlac)] | 54.8% and 52% | 42.2% | 14.8% | 21.8% | 7.11% | 2.18% | 15.5% | 16.3%
C=CC[S+]([O-])C[C@H](N)C(=O)O (some centres undefined) [Alliin] | 105% | 107% | 104% | 96.5% | 114% | 107% | 102% | 98.2%
c1ccc(NCc2ccc(CNc3ccccn3)cc2)nc1 | 91.8% and 94.5% | 85% | 89% | 91.9% | 87.2% | 92.9% | 78.6% | 84.2%
O=C(/C=C/c1ccc2ccccc2n1)c1ccncc1 | 6.76% and 0.53% | 0.42% | 0.28% | 0.4% | 0.4% | 0.45% | 0.31% | 0.36%
CCCCCC(O)C=CC1C(O)CC(=O)C1CCCCCCC(=O)O (centres undefined) [Alprostadil(Caverject)] | 69.3% and 64.4% | 84.2% | 82.4% | 73.2% | 50.1% | 22.4% | 80.3% | 62.1%
O=C(CCCCc1ccc2c(c1)OCO2)N1CCCCC1 [Tetrahydropiperine] | 91.7% and 93.2% | 97.2% | 88.6% | 102% | 89.8% | 93.9% | 85% | 88.3%

Compound | cell viability (K562; SRSF2 genotype: SRSF2 P95H/wt) | cell viability (K562; SRSF2 genotype: SRSF2 wt/wt) | cell viability (MARIMO; SRSF2 genotype: SRSF2 P95H/wt) | cell viability (MARIMO; SRSF2 genotype: SRSF2 wt/wt) | cell viability (MOLM14; SRSF2 genotype: SRSF2 P95H/wt) | cell viability (MOLM14; SRSF2 genotype: SRSF2 wt/wt) | cell viability (OCI-AML2; SRSF2 genotype: P95H/wt) | cell viability (OCI-AML2; SRSF2 genotype: wt/wt)
C[C@H](N=C(NC#N)Nc1cccc2ncccc12)c1ccccc1 | 99.3% and 100% | 97% | 104% | 107% | 97.6% | 98.4% | 108% | 112%
CONC(=O)c1ccccc1Nc1cc(Nc2cc(C)nn2C(C)C)ncc1Cl | 91.8% and 101% | 105% | 93.2% | 101% | 82.9% | 102% | 95.8% | 103%
Nc1nc(=O)[nH]c2c1ncn2[C@@H]1O[C@H](CO)[C@@H](O)[C@H]1O [Isoguanosine] | 101% and 98.5% | 98.7% | 94.7% | 97.7% | 93.3% | 96.8% | 106% | 91.8%
CO/N=C(\C(=O)N[C@@H]1C(=O)N2C(C(=O)[O-])=C(C[n+]3cccc4c3CCCC4)CS[C@H]12)c1csc(N)n1 [Cefquinome sulfate] | 103% and 99.9% | 91% | 87.5% | 100% | 86.3% | 95.5% | 93.9% | 91.6%
CCOC(=O)C1OC1C(=O)NC(CC(C)C)C(=O)NCCC(C)C (centres undefined) | 103% | 97.2% | 96.3% | 101% | 88.7% | 101% | 98.5% | 104%
CC(C)[C@H]1C(=O)N[C@@H](CCCNC(=N)N)C(=O)NCC(=O)N[C@@H](CC(=O)O)C(=O)N[C@H](Cc2ccccc2)C(=O)N1C [Cilengitide trifluoroacetate] | 98.5% and 105% | 101% | 102% | 99.1% | 103% | 99.5% | 104% | 109%
COc1ccc(/C=C/c2cc(OC)cc(=O)o2)cc1 [Yangonin] | 108% and 102% | 104% | 97.7% | 99.3% | 115% | 114% | 94.1% | 98.2%
Nc1ncc(-c2ccnc(Nc3ccncc3)n2)c(CC2CC2)n1 | 69% and 73.7% | 74.2% | 69.8% | 66.9% | 44.8% | 43.8% | 43.3% | 45.2%
CCCOc1ccc(C(=O)OCCN(CC)CC)cc1N [Proparacaine HCl] | 99.7% and 99.3% | 99.5% | 103% | 104% | 99.1% | 99.7% | 90.2% | 103%
Clc1ccc(COC(Cn2ccnc2)c2ccc(Cl)cc2Cl)c(Cl)c1 (centres undefined) [Miconazole (Monistat)] | 65.6% and 81% | 62.2% | 61.1% | 73% | 67.2% | 54.8% | 65.5% | 54.4%
COc1cc(N2CCC(N)CC2)ccc1Nc1ncc(Cl)c(-c2c[nH]c3ccccc23)n1 | 14.5% and 15.7% | 7.15% | 37.8% | 33.6% | 1.81% | 5.73% | 6% | 16.7%
Cc1[nH]c(/C=C2\C(=O)Nc3ccccc32)c(C)c1CCC(=O)O [Orantinib (TSU-68, SU6668)] | 98.7% and 95.2% | 95.5% | 96.3% | 103% | 82% | 89.2% | 75.2% | 84.2%
COc1ccccc1C(=O)Nc1cc2c(cc1N1CCCC1)n(C)c(=O)n2C | 91.5% and 100% | 92% | 84.1% | 95.3% | 79.4% | 83.4% | 63.5% | 69.2%
Cc1noc(-c2ccc(CSCCC(=O)O)cc2)c1NC(=O)OC(C)c1ccccc1Cl (centres undefined) | 106% and 105% | 104% | 101% | 113% | 104% | 102% | 104% | 111%
CCOC(=O)[C@H](CCc1ccccc1)N[C@@H](C)C(=O)N1CCC[C@H]1C(=O)O [Enalapril maleate (Vasotec)] | 106% and 100% | 106% | 99.6% | 111% | 112% | 103% | 94.2% | 97.8%
CC(=O)OCC(=O)[C@@]1(O)CC[C@H]2[C@@H]3CCC4=CC(=O)CC[C@]4(C)[C@H]3C(=O)C[C@@]21C [Cortisone acetate (Cortone)] | 110% and 108% | 118% | 118% | 109% | 112% | 112% | 117% | 109%
C[C@@H](O)[C@H]1C(=O)N2C(C(=O)OCOC(=O)C(C)(C)C)=C(SC3CN(C4=NCCS4)C3)[C@H](C)[C@H]12 [Tebipenem pivoxil (L-084)] | 99.2% and 99.3% | 90% | 90.5% | 84.3% | 88.7% | 95.2% | 103% | 97.2%
CC(=O)OCC(=O)NCCCOc1cccc(CN2CCCCC2)c1 [Roxatidine acetate HCl] | 102% and 97.3% | 96.1% | 93.7% | 103% | 101% | 101% | 92% | 94.8%
O=C(O)CCn1c2c(c3ccccc31)C[C@H](NS(=O)(=O)c1ccc(F)cc1)CC2 [Ramatroban] | 100% and 101% | 105% | 106% | 108% | 102% | 104% | 101% | 103%
O=c1c(O)c(-c2ccc(O)c(O)c2)oc2cc(O)cc(O)c12 [Quercetin dihydrate (Sophoretin)] | 107% and 99.5% | 92.6% | 98.4% | 98% | 100% | 99.6% | 97.4% | 96.5%
COc1ccc(/C=C/C(=O)Nc2ccccc2C(=O)O)cc1OC | 98.1% and 98% | 98.1% | 108% | 102% | 98.9% | 100% | 113% | 102%
